# Screening results from PubChem.
# HP1b binding inh: blocks HP1-beta chromodomain binding to methylated histone tails; Potency, µM (highest dose often 114 µM), without a hit: at the highest dose activity change, negative = inhibition, hits mostly inhibitors; AlphaScreen HP1-beta / biotin-H3K9me3 peptide binding; 390,000 tested, 0.56% active; P83916; note: nearly all actives have a fitted effect of over 70% in size
# Target sequence (P83916 whole entry, looked up): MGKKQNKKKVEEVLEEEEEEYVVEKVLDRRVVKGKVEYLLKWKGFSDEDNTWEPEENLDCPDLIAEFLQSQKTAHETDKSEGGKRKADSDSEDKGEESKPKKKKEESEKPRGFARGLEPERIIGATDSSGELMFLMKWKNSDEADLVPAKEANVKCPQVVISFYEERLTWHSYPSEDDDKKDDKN
#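 AlphaScreen: HP1-beta (50 nM) preformed 30 min with biotin-H3(1-18)K9me3 peptide (50 nM) in PBS pH 7.4, 0.01% Tween-20. Compound added for 30 min at RT, then streptavidin donor/nickel chelate acceptor beads (10 ug/mL) for 30 min.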
# G9a inh: G9a (human) methyltransferase inhibition. Potency, µM (series often up to 102 µM), for inactives: at the highest dose activity, negative = inhibition, usual class: inhibitors. G9a H3K9 monomethylation, AlphaScreen, 2 h. 350,000 tested, 8.8% active; note: % is set by controls: 0 for no effect and ±100 for the full control effect; nearly all actives have a fitted effect of over 75% in size
# Target sequence (Q96KQ7 913-1193 limits assumed): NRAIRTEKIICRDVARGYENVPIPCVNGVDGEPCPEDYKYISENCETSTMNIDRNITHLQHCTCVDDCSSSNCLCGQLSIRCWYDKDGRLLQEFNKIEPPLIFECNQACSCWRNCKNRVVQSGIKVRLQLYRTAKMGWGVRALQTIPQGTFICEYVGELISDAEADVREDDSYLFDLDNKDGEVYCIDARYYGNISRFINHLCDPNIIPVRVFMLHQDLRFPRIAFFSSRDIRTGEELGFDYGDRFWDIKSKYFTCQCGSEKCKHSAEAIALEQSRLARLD
#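 G9a (20 nM) preincubated 15 min RT with compounds, then 500 nM biotinylated H3K9 peptide and 20 uM SAM added; 2 h RT reaction. Monomethyl-H3K9 product detected by AlphaScreen with anti-H3K9me1 antibody, streptavidin donor and anti-rabbit IgG acceptor beads.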
# TDP1 block: blocks human tyrosyl-DNA phosphodiesterase 1 | Q9NUW8 | recombinant TDP1, AlphaScreen DNA substrate cleavage | Potency, µM (series often up to 130 µM), without a hit: top-dose activity change, negative = inhibition, hits mostly inhibitors | 350,000 tested, 0.28% active | AID 485290; note: % is set by controls: 0 for no effect and ±100 for the full control effect; nearly all actives have a fitted effect of over 40% in size
#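 Enzyme-compound mixtures sat 15 min at room temperature, followed by a 5 min reaction with 15 nM final substrate and 10 min with AlphaScreen beads. Recombinant human Tdp1 was used at 1 nM final.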
# Sfp inh: inhibitors of Bacillus subtilis Sfp phosphopantetheinyl transferase. 310,000 tested, 3.5% active. Q9F4F7. Potency, µM, without a hit: largest response in the series, negative = inhibition, actives largely listed as inhibitors. AID 1490. Biochemical Sfp PPTase activity, qHTS;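 note: the enzyme is Sfp with the accession as filed and its product quenches rhodamine fluorescence; 0% = enzyme reaction without inhibitor and -100% = no enzyme wells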
#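 With Hepes-Na pH 7.6 buffer containing 10 mM MgCl2, Sfp (15 nM) modified BHQ-2-YbbR (12.5 uM) using rhodamine-CoA (5 uM). Two reads 30 minutes apart at 525/598 nm yielded each well's rate.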
# JMJD2A Tudor inh: JMJD2A Tudor domain (human) inhibition. O75164. AlphaScreen JMJD2A-Tudor / H3K4me3 peptide binding. Potency, µM (series often up to 114 µM), inactives show at the highest dose activity change, negative = inhibition, hits mostly inhibitors. 390,000 tested, 4.4% active; note: % is set by controls: 0 for no effect and ±100 for the full control effect; nearly all actives have a fitted effect of over 50% in size
# BAZ2B block: blocks human BAZ2B; AID 504333; AlphaScreen BAZ2B-H3K14Ac peptide displacement; 360,000 tested, 4.4% active; Q9UIF8; Potency, µM (doses to about 114 µM), without a hit: at the top dose activity change, negative = inhibition, hits mostly inhibitors; note: % is set by controls: 0 for no effect and ±100 for the full control effect; nearly all actives have a fitted effect of over 60% in size
#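 AlphaScreen luminescence quantifies BAZ2B engagement of H3K14Ac peptide; the protein and biotinylated peptide are both at 50 nM final, buffer PBS pH 7.4 with 0.01% Tween-20, all steps at room temperature.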
# * = called active by the depositor; ? = inconclusive; / = not tested or not shown; ! = not active in a repeat; [ ] = remark or other dose. Compounds with a hit are over-represented: about 12% of the library has one in this group of screens. Calls come from the whole dose curve; as a rule, active = well fitted curve in the direction sought with a large enough effect; inconclusive = small, poorly fitted or top-dose-only effect, or another doubt; inactive = no such curve, though single readings can be large; an effect the other way counts as inactive or inconclusive. Potency is the fitted concentration of half-maximal effect.
SMILES,HP1b binding inh,G9a inh,TDP1 block,Sfp inh,JMJD2A Tudor inh,BAZ2B block
COc1cccc(/C=N/n2c(COc3ccccc3)n[nH]c2=S)c1,?,1.78µM*,/,?,79.4µM*,?
CCc1ccc(-n2c(CCC(=O)O)ccc2-c2ccc(F)cc2)cc1,?,10µM*,/,/,?,?
CCN(CC)C(=O)Oc1c(Cl)cc(Cl)c2cccnc12,44.4%,/,0.0%,8.3%,-5.6%,0.7%
COc1ccc(NC(=O)CN2CCN(CC(=O)Nc3ccc(F)cc3)CC2)c(OC)c1,25.1%,3.6%,/,-0.4%,-0.4%,6.7%
CSc1ccc(CN2CCc3c([nH]c4ccccc34)C2)cc1,?,/,/,-16.6%,3.16µM*,?
COc1ccc(C2=NN(c3ccccc3)C(=O)/C2=C\c2ccc(O)c(OC)c2)cc1,15.8µM*,15.8µM*,7.9%,4.6%,15.8µM*,25.1µM*
Oc1c(C(c2cccs2)N2CCN(c3ccccc3)CC2)ccc2cccnc12 (stereo unspecified),/,1.26µM*,-5.1%,39.8µM*,/,39.8µM*
CNC(=O)C(=O)Nc1c(O)c2ccccc2[nH]c1=O,27.0%,/,-2.6%,22.4µM*,-14.8%,-12.4%
CCc1ccccc1NC1=NCC(=O)N1Cc1ccc2c(c1)OCO2,2.0%,-25.3%[59 µM],0.7%[56.1 µM],3.6%,-34.4%[11.4 µM],-4.2%
Cc1ccc(S(=O)(=O)c2nnn3c2nc(N2CCCC(C)C2)c2cc(Cl)ccc23)cc1C (stereo unspecified),21.8%,8.8%[59 µM],2.9%,/,4.0%,-3.6%
COC(=O)c1ccc(C2/C(=C(/O)c3ccc4c(c3)CC(C)O4)C(=O)C(=O)N2Cc2ccncc2)cc1 (stereo unspecified),61.0%,44.7µM*,7.7%,15.2%,-21.4%,?
Cc1cc(Br)ccc1OCCn1ccnc1,22.4µM*,31.6µM*,2.6%,8.7%,4.47µM*,50.1µM*
Cc1nn(S(=O)(=O)c2cccc([N+](=O)[O-])c2)c(C)c1Br,-13.0%,?,5.4%,0.5%,-24.3%[57.1 µM],?
CCc1c(C)nc(SCc2nc(-c3ccccc3)no2)[nH]c1=O,52.5%[57 µM],-2.5%[59 µM],2.7%,/,-3.6%,-1.8%
CCOC(=O)c1nnn(-c2ccccc2C#N)c1C,38.7%,-8.9%[12.7 µM],6.7%,3.5%,21.4%,-12.2%
COc1cc(NS(=O)(=O)c2ccc3c(c2)C(C)(C)C(=O)N3C)cc(OC)c1,30.2%,16.1%,/,9.1%,-17.6%,-12.9%
O=C(CC(c1ccccc1)c1cc(Br)ccc1O)NCC1(c2ccccc2)CCCC1 (stereo unspecified),-7.4%,-23.1%[59 µM],6.3%,/,-31.3%,?
O=c1[nH]c2cccnc2n1-c1cccc([N+](=O)[O-])c1,8.5%,17.8%,1.3%,-9.6%,-21.8%,-2.6%
S=c1[nH]nc(-c2cccc(Br)c2)o1,10.2%,1.78µM*,7.8%,10.9%,?,-7.7%
CC(Oc1ccccc1)C(=O)Nc1nnc(S(=O)(=O)N2CCCCCC2)s1 (stereo unspecified),46.8%,2.82µM*!,10.4%,33.4%,8.91µM*!,1.78µM*!
CCn1c(C)c(C)c2cc(C(=O)NCCCN3CCCCCC3)ccc21,-19.3%,?,10.1%,?,56.2µM*,56.2µM*
CN(CCC(=O)c1ccccc1)CCC(=O)c1ccccc1,14.4%,31.6µM*,/,10.6%,-11.2%,4.8%
COc1ccc(N(C)S(=O)(=O)c2cccc(C(=O)NC3=NCCS3)c2)cc1,16.5%,70.8µM*,8.2%,5.9%,-14.3%,13.5%
O=C(O)CC1=C(O)C(=O)N(c2ccccc2)C1c1ccc(Br)cc1 (stereo unspecified),29.6%,38.9%[0.501 µM],6.2%,8.7%,-11.2%,-5.7%
Oc1ccc(N2CCN(Cc3c(-c4ccccc4)nc4ccccn34)CC2)cc1,?,10µM*,18.9%,25.1µM*,14.1µM*,?
SMILES,HP1b binding inh,G9a inh,TDP1 block,Sfp inh,JMJD2A Tudor inh,BAZ2B block
Cc1c(C(=O)Nc2cccc(-c3nc4ccccc4s3)c2)oc2ccccc12,9.8%,-23.3%[59 µM],-4.7%,/,4.3%,-6.6%
Clc1cccc(OCCCn2ccnc2)c1,11.2%,/,/,6.6%,-8.6%,-8.2%
CCNC(=S)N1CCN(c2ccccn2)CC1,30.6%,6.7%,0.0%,?,-4.9%,-0.6%
CC(=O)NC(c1ccc(C(C)C)cc1)c1ccc2cccnc2c1O (stereo unspecified),35.1%,20.0%,/,6.4%,56.2µM*,?
CCN(CC)c1cc(NCCO)c([N+](=O)[O-])c2nonc12,28.1%,/,3.6%,-5.0%,-13.9%,-11.2%
NC(=O)c1ccc([N+](=O)[O-])cc1SCc1ccccc1,17.3%,39.8µM*,0.0%,-10.6%,-29.2%,?
C#CCOCCOCCOCCNc1nc(N2CCN(C(=O)[C@H](C)n3cc(CCC(=O)O)nn3)CC2)nc(N2CCN(C(=O)[C@H](Cc3ccc(O)cc3)n3cc(CCO)nn3)CC2)n1,25.8%,/,/,/,-33.8%,/
N=C1/C(=C/c2ccc(-c3cccc(C(=O)O)c3)o2)C(=O)N=C2SC=C(c3ccccc3)N12,?,39.8µM*,35.5µM*,-52.8%,22.4µM*,12.6µM*
O=S(=O)(NCCc1csc(-c2cccc(F)c2)n1)c1cc(F)ccc1F,22.4%[57 µM],14.7%[59 µM],4.1%,/,-15.7%,1.1%
COc1ccc(N(CC(=O)NC(C)C)S(=O)(=O)c2ccc(NC(C)=O)cc2)cc1,-4.1%,1.41µM*,1.1%,7.2%,-28.8%,-12.5%
S=c1nc(-c2ccc(Cl)cc2)[nH][nH]1,?,0.562µM*,8.0%,44.7µM*,?,-26.5%
COc1ccccc1C(CNc1ccc(S(=O)(=O)N2CCCC2)cc1[N+](=O)[O-])N(C)C (stereo unspecified),?,-49.0%,8.4%[56.1 µM],8.8%,?,?
NC(=O)[C@@H]1CCCCNc2c(F)cc([N+](=O)[O-])cc2C(=O)N[C@@H](CC(=O)O)C(=O)N[C@@H](CCC(=O)O)C(=O)N1,31.7%,?,-3.9%,-0.2%,?,-10.8%
CCNC(=S)Nc1ccc2cn[nH]c2c1,40.2%,14.5%[59 µM],-3.0%,8.6%,-15.3%,1.8%
Cc1ccc(Nc2nnc(SCC(=O)N(C)C3CCS(=O)(=O)C3)s2)cc1 (stereo unspecified),18.1%,?,7.7%,13.8%,-14.0%,-3.1%
CC(C)CCCC(C)CCOC(=O)CN1CCCC1 (stereo unspecified),33.6%,-11.9%,1.4%,6.0%,-3.1%,-1.0%
O=S(=O)(c1ccc(SCc2ccccc2)nc1)N1CCCC1,167.8%,?,-16.5%,/,113.1%,71.4%
